Reference: ChEMBL document CHEMBL4888484, “Replenishing the malaria drug discovery pipeline: Screening and hit evaluation of the MMV Hit Generation Library 1 (HGL1) against asexual blood stage Plasmodium falciparum ,using a nano luciferase reporter read-out” (2022)
Among all 4,800 compounds or so, about 420 (8.8%) showed an effect of 50% or more. This is one part of a sample in which strong results are shown more often than they occur.

system: Plasmodium falciparum; assay: Confirmatory screen in NF54 nanoGlo assay, in single point, at 2uM, 72h; type: functional, Erythrocyte; settings: timepoint 72 hour

Structure (SMILES)	% Inhibition [%]
C1=CCC(c2nc(-c3cnccn3)no2)C1	-6
O=C(NCc1ccncc1)c1cc(C(=O)C2CCCCC2)c[nH]1	-7
Cc1cc(C)c(NC(=O)OCc2cccc3cccnc23)c(C)c1	83
COc1ccc2c(c1)[n+](CC(=O)c1ccc(-c3ccc(Br)cc3)cc1)c(CO)n2C	46
CCc1ccc(CN2CCC[C@H](c3ncc[nH]3)C2)nc1	52
CCCCNC(=O)Nc1cccc(C#CCN)n1	-2
COc1ccc(C(=O)Nc2nnc([C@H]3CC(=O)N(c4ccc(C)cc4)C3)o2)cc1OC	-16
CS(=O)(=O)N1CC[C@H](N(C(=O)NCCc2ccccc2)C2CCOCC2)C1	-14
CCN(CC(C)(C)O)C(=O)C1CCCCCC1	-9
Cc1noc(Cl)c1CC(=O)N1CCCC(C)(C)CC1	38
O=C(c1ccccc1)N1N=C(C(F)(F)F)C2CCCCCC21O (stereo not given)	-11
Cc1cc(C(=O)NCCCN2CCCC2=O)nn1C(F)F	-13
Cc1nnc2ccc(S(=O)(=O)Nc3cc(F)cc(F)c3)cn12	-4
Cc1nn(C)cc1-c1cc(C(F)(F)F)nc(N2CCOCC2)n1	-5
COCCN(CC1CN(Cc2ccccn2)CC1c1cccc(F)c1)C(=O)COC (stereo not given)	-3
CC(C)c1cnc(NCCCC[C@H]2CCCO2)nc1	-2
CCCN1C(=O)c2ccccc2N2C(=O)CC[C@@]12C(=O)Nc1ccccc1	91
CCNC(=O)c1csc(COc2ccc3c(c2)[C@H](c2ccc(C)cc2)N(C(=O)CC(C)C)CC3)n1	36
COc1ccc(C(=O)C[n+]2cc(-c3ccc(OC)cc3)n3c2CCCC3)cc1	60
CCn1cc(C#N)c(=O)c2cc(F)c(N3CCN(Cc4ccccc4)CC3)cc21	69
CNC(=O)Cc1c(Cl)cccc1Cl	1
O=C(NCc1ccccc1OC1CCC1)N(CCO)C1CC1	-2
Cc1ccc(S(=O)(=O)N(CC(=O)NC2CCN(C)CC2)c2cccc(Cl)c2)cc1	-7
CCOc1cc(C(=O)Nc2ccc3nc4c(c(Nc5ccc(OC)c(OC)c5)c3c2)CCCC4)cc(OCC)c1OCC	96
CCc1ccc([C@H]2NCCc3[nH]cnc32)nc1	29

Structure (SMILES)	% Inhibition [%]
CCN1CCN(c2cccc(NC(=O)c3cc(F)cc4c(=O)c5cc(F)ccc5[nH]c34)c2)CC1	97
CC(=O)Nc1ncc(Br)cc1C	3
CC(C)(C)NC(=O)CNC(=O)c1cccc(F)c1	-13
CC1(C)Oc2ccc(NC(=O)COc3ccccc3)cc2NC1=O	11
O=C(O)Cc1sc(-c2ccccc2)nc1O	1
CCC[C@@]1(C)C(=O)NCCN1Cc1nnc(-c2ccc(Cl)cc2)n1C	-10
O=C1C[C@@H](C(=O)N2CCC3(CCCCC3)C2)CCN1	-3
Cc1cc2[nH]ncc2cc1NC(=O)c1ccco1	-8
O=C(Nc1ccccc1)c1cccc(CN2CCN3CCOC[C@@H]3C2)c1	-5
Cc1cc(C(=O)NC(C2CC2)C2CC2)c(C)o1	-2
N#CCC(=O)Nc1nc(-c2ccc(Oc3ccccc3)cc2)cs1	-4
COc1ccc(-c2cc3n(n2)C[C@@](C)(C(=O)NCc2ccccc2)N(Cc2ccc4c(c2)OCO4)C3=O)cc1	63
CN(CC#N)C(=O)c1ccc(Br)cc1Br	-12
O=C(C[C@H]1CCN(C(=O)c2ccc(F)cc2)C1)NC1CC1	-11
COc1c(Br)cc(Br)cc1C(N)=O	-5
COc1cccc(-c2nc3n(c2C(=O)NCC(C)C)CCS3(=O)=O)c1	-2
Cc1cc(=O)[nH]c(-n2nc(C3CC3)cc2NC(=O)C(C)(C)Oc2ccc(Cl)cc2)n1	85
N[C@H]1C[C@@H](c2cc(N3CCN(C4CCCCC4)CC3)nc(N3CCCC3)n2)C1	44
Nc1ncc(C(=O)N2CCC3(CCCCCC3)C2)s1	98
Cn1n[n+](CC(=O)Nc2ccccc2Cl)c2ccccc21	-5
Cc1cc(NC(=O)Cn2c(=O)n(CC(C)C)c(=O)c3sccc32)no1	-13
Cc1ncc(CN(C)[C@@H](C)C(=O)Nc2ccc3c(c2)OC2(CCCCC2)O3)s1	-4
CC(=O)c1cccc(NC(=O)[C@@]23CCC(=O)N2c2ccccc2C(=O)N3C)c1	76
COc1cc(OC)c(S(=O)(=O)NC(C)C)cc1S(=O)(=O)NC(C)C	-4
Cc1ccc(NC(=O)Cn2cnc3nc(N(C)Cc4ccccc4)sc3c2=O)c(Br)c1	-14

Structure (SMILES)	% Inhibition [%]
Cc1cc(=O)[nH]c(-n2nc(C3CC3)cc2NC(=O)c2ccc(C(C)(C)C)cc2)n1	57
O=C(O)Cc1ccc(OCc2nc(-c3ccsc3)no2)cc1	-2
COc1ccccc1N(Cc1ccccc1)C1=NC(=[N+](Cc2ccccc2)c2ccccc2OC)c2ccccc21	74
CCn1cnnc1C1CCN([C@@H](C)C(=O)Nc2ccccc2C)CC1	-7
O=C(Nc1ccccc1)c1ccc(Nc2ncc(-c3cccc(F)c3)cn2)cc1	-3
CS(=O)(=O)N1CCC[C@H](Cn2nnnc2C=Cc2ccccc2)C1	8
O=C(NC(Cn1ccccc1=O)c1ccccc1)C1CCOC1 (stereo not given)	2
Cc1nccn1-c1ncc(NC(=O)Nc2ccc3c(c2)OCO3)cn1	21
O=C(CN1CCC[C@H]1C1CCCC1)NCC1CCCCC1	27
CC(C(=O)N1N=CCC1(O)C(F)(F)F)n1nc(C(F)(F)F)cc1C1CC1 (stereo not given)	-1
Cn1ccnc1CN1CCC[C@@](O)(CNS(=O)(=O)c2cccs2)CC1	-10
COc1cccc(-c2nc3n(c2C(=O)Nc2cccc(Cl)c2)CCS3(=O)=O)c1	-3
CCc1nnc2ccc(S(=O)(=O)Nc3cc(F)cc(F)c3)cn12	-5
Cc1cccc(OCc2nn3c([C@H]4CCCN(S(C)(=O)=O)C4)nnc3s2)c1	-6
COc1ccc(-c2cc3n(n2)C[C@@](C)(C(=O)NCc2ccccc2OC)N(c2cccc(OC)c2)C3=O)cc1	49
COc1ccc(S(=O)(=O)N2CCC(c3cc(N)on3)CC2)cc1Cl	46
O=C(c1coc(-c2ccccc2)n1)N1CCc2cc(Br)ccc21	-4
COc1ccc2c(c1)OC13CCN(C)CC1C2C(C(=O)c1ccccc1OC)C(=O)N3 (stereo not given)	57
NC(=O)c1ccc(C(F)(F)F)n(C[C@H](O)c2cc(Cl)ccc2Cl)c1=O	63
COc1ccc(-c2nn3c(N4CCN(CC=Cc5ccccc5)CC4)cc(C)nc3c2C)cc1OC	55
CCCc1cc(-c2nc(-c3ccc(-n4nc(C)cc4N)cc3)no2)n(C)n1	48
Nc1cc(C(F)(F)F)c(Br)cc1Br	-16
COc1ccc(-c2c(-c3cccc(OC)c3)[nH]c3c2c(=O)[nH]c(=O)n3C)cc1	74
Cc1cc(C)n(-c2c(C)[nH]c3ccccc23)n1	-7
CCOCCCNC(=O)c1ccc(-c2ccc3c(c2)CCN3C(C)=O)cc1	-2

Structure (SMILES)	% Inhibition [%]
CCC(=O)N(Cc1ccc(-c2ccc(Cl)cc2)o1)[C@H]1CCS(=O)(=O)C1	38
O=S(=O)(Nc1cccc(-c2nnc3n2CCC3)c1)c1ccc2c(c1)OCCCO2	-12
CCn1nc(C(=O)N(C2CCCCC2)C2CC2)c2ccccc2c1=O	-10
O=C(Nc1nncs1)c1cccc(C(=O)Nc2nncs2)n1	68
NC(=O)CN1CCC2(CC1)NC(c1ccc(OC(F)(F)F)cc1)=NO2	0
O=C(OCc1ccc(C(F)(F)F)nc1)c1ccc(C(F)(F)F)nc1	7
Cc1ccc(-n2nc(C)cc2NC(=O)CN2CCCN(c3ccc(C(F)(F)F)cn3)CC2)cc1	6
COc1ccc(C2=NC3(CCN(Cc4ccccc4)CC3)N[C@H](c3cc(Cl)ccc3O)C2)cc1	24
CCc1cc(C(=O)N2CCC3(CC2)C[C@H](c2ccccc2)C(=O)N3C)no1	-8
O=C(C[C@H]1CCC(=O)N(Cc2ccccc2)CC1)NC1CCN(Cc2ccccc2)CC1	-1
CCOC(=O)c1cc(NC(=O)C(C)(C)NC(=O)OC(C)(C)C)c(F)cc1C	-2
O=C(c1ccc(O)cc1)C1CCN(C[C@H](O)C(F)(F)F)CC1	5
c1cc(-c2nc3cc4ccccc4cc3[nH]2)nc(-c2nc3cc4ccccc4cc3[nH]2)c1	99
O=C(O)COc1ccccc1[C@H]1CC(O)=Nc2cccc3c2c1cn3Cc1cccc(F)c1	1
O=C1CC(c2cccc(Br)c2)N(S(=O)Oc2ccccc2)c2ccccc21 (stereo not given)	4
COc1ccc(S(=O)(=O)N(CC(=O)N2CCN(Cc3ccc4c(c3)OCO4)CC2)C2CCCCC2)cc1OC	-3
CC(C)(C)OC(=O)NS(=O)(=O)Nc1nccs1	-13
Cc1cc(-n2c(C)cc(C(=O)Cn3c(C(F)(F)F)ccc(C(N)=O)c3=O)c2C)no1	25
O=C(CCc1ccccc1)N[C@@H](c1ccccc1)c1ccc2c3c(cccc13)CC2	-12
CCOC[C@@H](O)CN(Cc1c(-c2ccccc2)noc1N1CCC(C)CC1)CC1CC1	-7
COc1cccc(-c2nn(-c3nc(-c4ccccc4)cc(C(F)(F)F)n3)c(-c3cccc(OC)c3)c2Cl)c1	54
CCN1C(=O)C(=O)N(CN2CCc3ccccc3C2)C1=O	-4
CC1Cc2cc(-c3ccc(CNC(=O)C(C)(O)C4CC4)cc3)ccc2O1 (stereo not given)	4
O=C1c2ccccc2C(c2ccc(NC(=O)c3cccc4ccccc34)cc2)(c2ccc(NC(=O)c3cccc4ccccc34)cc2)c2ccccc21	83
COc1cc2c(cc1OC)CN(c1noc(-c3ccccc3)n1)CC2	-5
